Assay results as given in PubChem BioAssay (NCI).
About 83,000 compounds went through this panel and 20% of them were active in at least one assay; those are over-represented in the sample as a whole.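 How to read the values: 0–100, growth inhibition (40 = 60% inhibited); 0, no net growth; -100 to 0, cell death (-40 = 40% of starting cells died; -100 = all dead).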 Unmarked numbers belong to inactive results. Calls of active or inactive are those of the source. Rule for the calls: active = growth percent below 10; inactive = the rest.

Experiments:
Assay in all cases: NCI-60 one-dose screen, 48 h (100 = growth as untreated, 0 = no growth, -100 = all killed)
NCI-H226 lung = settings: 10 µM
HOP-62 NSCLC = settings: 10 µM
NCI-H460 lung = settings: 10 µM
A549/ATCC NSCLC = settings: 10 µM
COLO 205 colon = settings: 10 µM
DU-145 prostate = settings: 10 µM
K-562 leukemia = settings: 10 µM
SF-539 CNS = settings: 10 µM
HCT-15 colon = settings: 10 µM
HT29 colon = settings: 10 µM
SNB-75 CNS = settings: 10 µM
SNB-19 CNS = settings: 10 µM
U251 CNS = settings: 10 µM
PC-3 prostate = settings: 10 µM
LOX IMVI melanoma = settings: 10 µM
MOLT-4 leukemia = settings: 10 µM
SR leukemia = settings: 10 µM
RPMI-8226 leukemia = settings: 10 µM
SK-OV-3 ovarian = settings: 10 µM
MDA-MB-468 breast = settings: 10 µM unless noted

Row | SMILES | growth (NCI-H226 lung) | growth (HOP-62 NSCLC) | growth (NCI-H460 lung) | growth (A549/ATCC NSCLC) | growth (COLO 205 colon) | growth (DU-145 prostate) | growth (K-562 leukemia) | growth (SF-539 CNS) | growth (HCT-15 colon) | growth (HT29 colon) | growth (SNB-75 CNS) | growth (SNB-19 CNS) [%] | growth (U251 CNS) | growth (PC-3 prostate) | growth (LOX IMVI melanoma) | growth (MOLT-4 leukemia) | growth (SR leukemia) | growth (RPMI-8226 leukemia) | growth (SK-OV-3 ovarian) | growth (MDA-MB-468 breast)
1 | Cc1ccc(-c2nc(C#N)c(S(=O)(=O)N3CCN(S(C)(=O)=O)CC3)o2)cc1 | 85.6% | 95.6% | 79.9% | 92.9% | -69.3% (active) | 68.7% | 6.88% (active) | 40.3% | -74.5% (active) | -6.5% (active) | 107% | 93.9 | 78.7% | 68.3% | -88.6% (active) | 0.383% (active) | 1.13% (active) | 4.64% (active) | 105% | -68.5% (active)
2 | CC(C)(C)c1cc(/C=C2\S/C(=N/c3ncn[nH]3)NC2=O)cc(C(C)(C)C)c1O | 5.38% (active) | 21.3% | 3.73% (active) | 15.4% | 12.4% | 32.3% | 16.7% | 18% | 11.5% | 10.7% | 19.3% | 23.7 | 2.45% (active) | 12.2% | -7.75% (active) | 13.8% | 6.04% (active) | 8.38% (active) | 4.14% (active) | 9.25% (active)
3 | O=C(Nc1ccc(OCc2ccc(F)cc2)cc1)Nc1ccc(Cl)c(C(F)(F)F)c1 | 15% | 11.4% | 6.77% (active) | 16.4% | -79.2% (active) | 31.6% | 9.32% (active) | 8.73% (active) | 7.42% (active) | 11.9% | 21% | 18.3 | 10.3% | -1.21% (active) | -47.4% (active) | 6.64% (active) | -7.46% (active) | -1.27% (active) | -26.5% (active) | -8.31% (active)
4 | O=C(CSc1nc2ccccc2c(=O)n1-c1ccc(Cl)cc1)Nc1ccc(-c2nc3ccccc3[nH]2)cc1 | 30.1% | 5.56% (active) | -12.6% (active) | -16.8% (active) | -12% (active) | -8.05% (active) | 2.71% (active) | -29.4% (active) | -7.08% (active) | -38.9% (active) | -39.1% (active) | 18.3 | -61.4% (active) | -54.2% (active) | -88.2% (active) | -7.88% (active) | -15.2% (active) | 22.4% | 94.2% | -41.7% (active)
5 | O=[N+]([O-])c1cccc(-c2nnc3c(/C=C/c4ccccc4O)nc4ccccc4n23)c1 | 33.1% | 52.8% | 28.8% | 57.8% | 41.3% | 63% | 24.1% | 46.2% | 52.5% | 48.6% | 102% | 87 | 76.7% | 52.2% | 56.1% | 38.7% | 51.8% | 54.9% | 75.7% | 52%
6 | COc1cccc(O)c1/C=C1\SCc2cc3c(OC)cccc3[o+]c21 | 98.2% | 105% | 127% | 108% | 140% | 114% | 106% | 98% | 111% | 113% | 115% | 101 | 114% | 97.9% | 103% | 112% | 98% | 107% | 118% | 112%
7 | COc1cc(C2CC(c3ccccc3)=Nc3c(N)nc(N)nc3N2)ccc1Oc1nc(NCCO)nc(N2CCOCC2)n1 (stereo not given) | 92.5% | 106% | 110% | 107% | 112% | 115% | 91.3% | 97.5% | 99.4% | 112% | 84.3% | 89.8 | 98.1% | 101% | 107% | 91.3% | 66% | 104% | 115% | 88%
